Screens: PubChem BioAssay, National Center for Advancing Translational Sciences (NCATS)
Coupling enz: inhibits coupling enzyme system, counter-screen for aldolase hits; AID 2472; activity change, negative = inhibition, % at 58.2 µM, hits read low; 290,000 tested, 0.67% active; coupling enzyme system counterscreen, AmpLite Red fluorescence; in the data active = activity change below about -30%
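Coupling enzymes only (glyceraldehyde-3-phosphate) + compound, at 57.5 uM final, 10 min RT; add substrate/coupling/AmpLite Red mix, 20 min RT; fluorescence ex 525/em 598 nm. Actives flag coupling-system interference.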
GoLoco inh red: blocks human Gai1 binding to RGS12 GoLoco peptide, red readout; Potency, µM (doses to about 61.6 µM), usual class: inhibitors; Gai1:RGS12 GoLoco peptide FP, rhodamine, 10 min; AID 880; 230,000 tested, 0.44% active; active = well fitted inhibition curve with a large enough effect, not every such curve was filed as active; inactive = no such curve, though single readings can be large or run the other way; note: nearly all actives have a fitted effect of over 30% in size
TRb-SRC2 inh: inhibitors of human thyroid hormone receptor beta-SRC2 interaction; P10828; TRbeta-SRC2 peptide binding, fluorescence polarization; receptor liganded with 1 µM T3; Potency, µM (highest dose often 106 µM), hits mostly inhibitors; 280,000 tested, 0.065% active; AID 1469; active = well fitted inhibition curve with a large enough effect; inconclusive = small, poorly fitted or top-dose-only effect, or effect the other way; note: nearly all actives have a fitted effect of over 50% in size
Target sequence (P10828 whole entry, looked up): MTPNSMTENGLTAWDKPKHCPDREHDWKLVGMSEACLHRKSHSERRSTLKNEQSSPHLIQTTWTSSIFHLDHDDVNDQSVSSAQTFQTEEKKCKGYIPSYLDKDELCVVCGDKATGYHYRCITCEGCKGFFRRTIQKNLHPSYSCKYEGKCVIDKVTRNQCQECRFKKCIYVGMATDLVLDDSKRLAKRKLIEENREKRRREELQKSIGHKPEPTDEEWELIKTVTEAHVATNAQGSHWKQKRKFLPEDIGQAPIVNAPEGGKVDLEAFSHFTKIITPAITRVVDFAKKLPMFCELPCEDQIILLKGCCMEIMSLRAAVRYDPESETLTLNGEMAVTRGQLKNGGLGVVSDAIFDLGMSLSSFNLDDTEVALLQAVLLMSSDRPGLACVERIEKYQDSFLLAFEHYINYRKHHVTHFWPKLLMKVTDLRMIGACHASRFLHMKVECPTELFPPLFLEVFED
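Human TRb LBD (0.6 uM) plus Texas Red-labeled SRC2 peptide (20 nM), 1uM T3, 5% DMSO, 5 hr at ambient temperature. Decreased polarization (555/632 nm) flags inhibition; data normalized to free and bound peptide controls.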
TR SRC2 fluor cs: counter-screen for TRb-SRC2 inhibitors: fluorescence interference; 280,000 tested, 0.29% active; Potency, µM (series often up to 106 µM); AID 1479; TRb/SRC2 Texas Red total fluorescence interference; active = well fitted curve in either direction with a large enough effect; inconclusive = small, poorly fitted or top-dose-only effect
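Flags fluorescent or light-absorbing compounds by total fluorescence, S + 2P, at 555 nm excitation and 632 nm emission. Mixture: 20 nM Texas Red SRC2 peptide, 0.6 uM human TRb LBD, 1 uM T3, 5% DMSO; compound exposure 5 h at ambient temperature.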
Each line names hits and unclear results; the compound was inactive in the other large screens; ! = not active in a repeat; [ ] = remark or other dose. A selection: hits, their analogues and other compounds. The true share with any hit is near 0.93%.

CCc1ccc(/C=C/c2c[nH]c3ccccc23)[n+](CC)c1	GoLoco inh red 6.3µM
COCCn1c(=O)c(-c2ccccc2)nc2cnc(N3CCN(C)CC3)nc21	none (no result: TRb-SRC2 inh, TR SRC2 fluor cs)
CSc1nc(C)cc(Nc2cccc(C(=O)O)c2)n1	none (no result: Coupling enz, GoLoco inh red)
COc1cc(/C=C2/C(=O)N(c3ccccc3)N=C2C)ccc1OS(=O)(=O)c1ccccc1	Coupling enz -42
COc1cc(S(=O)(=O)Nc2ccc3cn[nH]c3c2)ccc1Cl	none
CC1=[N+](C)c2c(ccc3cccnc23)C1(C)C	Coupling enz -58, TRb-SRC2 inh 25µM, TR SRC2 fluor cs 11µM[fluorescent]
C/C(CC(=O)Nc1ccc(N(C)C)cc1)=N\NC(=O)Cc1csc(N)n1	Coupling enz -32
Cc1cc(C)cc(N=Cc2[nH]c3ccc(Br)c(Cl)c3c2O)c1	none
O=C(O)c1ccc(Cl)c(S(=O)(=O)Nc2ccc3cn[nH]c3c2)c1	Coupling enz -71
CCCCC(=Nc1ccc(N)cc1)C1=C(O)C(C(=O)OC)C(C)(C)CC1=O (configuration not stated)	Coupling enz -40, GoLoco inh red 25µM, TRb-SRC2 inh inconclusive, TR SRC2 fluor cs inconclusive
COc1ccc(C(=O)Nc2ccc(N3CCOCC3)c(C(F)(F)F)c2)cc1OC	TR SRC2 fluor cs 11µM[quencher] (no result: Coupling enz, GoLoco inh red)
COc1ccccc1CNC(=O)C(CC(C)C)N1Cc2ccccc2C1=O (configuration not stated)	none (no result: Coupling enz, GoLoco inh red)
Cc1ccsc1/C=N/NC(=S)NCc1ccccc1	none
CCOc1ccc(NC(=O)C(c2ccccn2)N(C(=O)CCl)c2ccc(OC)cc2)cc1 (configuration not stated)	Coupling enz -43
COc1ccc2c(c1)O[C@@H](c1ccc3c(c1)OCO3)[C@H](OC(=O)N[C@H](C)C1CCCCC1)C2=O	GoLoco inh red 32µM
CCOC(=O)c1c(C)oc2ncnc(Nc3cc(Cl)ccc3OC)c12	none (no result: Coupling enz, GoLoco inh red)
Cc1ccc(NC2=C/C(=N/S(=O)(=O)c3cccs3)c3ccccc3C2=O)cc1C	none
CC(=O)c1c(C)oc2c1cc(O)c1ccccc12	none
C[C@@H](CSC(=N)N)C(N)=O	none (no result: Coupling enz, TRb-SRC2 inh, TR SRC2 fluor cs)
CC(C)NS(=O)(=O)c1ccc2nc(NC(=O)c3cncc(Br)c3)sc2c1	none (no result: Coupling enz, GoLoco inh red)
Cc1ccsc1/C=N\NC(=O)CC(=O)NCc1ccccc1	Coupling enz -36
Cc1cc(C)c2c(=O)n(CC(=O)NC3CCCC3)sc2n1	GoLoco inh red 3.5µM
NNc1nncc2ccccc12	Coupling enz -59!
Cc1ccccc1NC1=C/C(=N\S(=O)(=O)c2cccs2)c2ccccc2C1=O	Coupling enz -46
CNC(=O)c1cc2cc(OC)ccc2oc1=O	none
Cc1cc(/C=N/Nc2ccc([N+](=O)[O-])cn2)c(C)n1-c1ccc(C(=O)O)cc1	none
Cc1ccc(Cl)cc1N1CCN(C(=O)c2ccc(CS(=O)(=O)c3ccc(Br)cc3)o2)CC1	TR SRC2 fluor cs 1000µM[quencher] (no result: Coupling enz, GoLoco inh red)
CCOC(=O)N1CCN(Cc2nc3cc(NC(=O)c4ccccc4[N+](=O)[O-])ccc3n2C(C)C)CC1	TRb-SRC2 inh inconclusive, TR SRC2 fluor cs 8.9µM[quencher] (no result: Coupling enz, GoLoco inh red)
Cc1[nH]c2c(ccc3cccnc32)c1C	none
CCOc1ccccc1NS(=O)(=O)c1cccs1	Coupling enz -41
O=C(Nc1ccccc1)C12CC1/C(=N\O)c1ccccc1O2 (configuration not stated)	none (no result: Coupling enz)
Cc1[nH]n(-c2ccccc2)c(=S)c1C=Nc1cccc([N+](=O)[O-])c1	GoLoco inh red 13µM
COc1cc2oc(-c3ccccc3)cc(=O)c2cc1OC	none
O=C(CCS(=O)(=O)c1ccc(Br)s1)Nc1c(F)cccc1F	TRb-SRC2 inh inconclusive, TR SRC2 fluor cs 398µM[quencher] (no result: Coupling enz, GoLoco inh red)
Cc1cccc(NC(=O)Cn2cc(S(=O)(=O)c3ccc(F)cc3)c(=O)c3cc4c(cc32)OCO4)c1	none (no result: Coupling enz, GoLoco inh red)
CCN(C(=O)CSc1nnc(-c2cc3occc3n2C)n1-c1ccccc1C)c1ccccc1	TR SRC2 fluor cs 79µM[quencher] (no result: Coupling enz, GoLoco inh red)
Cc1ccc(Nc2nnc(-c3ccc(C)c(S(=O)(=O)N4CCOCC4)c3)c3ccccc23)c(C)c1	TR SRC2 fluor cs 0.014µM[quencher] (no result: Coupling enz, GoLoco inh red)
c1ccc2c(c1)c1c3n2CCNC3CCC1 (configuration not stated)	Coupling enz -50
CC(=O)Oc1ccc(C(=O)[C@H]2[C@H]3C(=O)N(c4ccccc4)C(=O)[C@H]3[C@@H]3C=CC=NN32)cc1	Coupling enz -41
O=c1cccccc1NCc1ccccc1	Coupling enz -39
CC(=O)OC[C@@H]1O[C@H](CCO/N=C(\C)CCN2CCc3nc(-c4ccccc4)c(-c4ccccc4)cc3C2)C=C[C@@H]1OC(C)=O	none (no result: GoLoco inh red)
Cc1cccc(N2CC(C(=O)Nc3nnc(SCC(=O)Nc4cc(C)on4)s3)CC2=O)c1 (configuration not stated)	Coupling enz -44
CCOc1ccccc1CNC(=O)c1cnc2sc(N3CCC(C)CC3)nn2c1=O	none (no result: Coupling enz, GoLoco inh red)
CC(C)[C@](N)(C(=O)O)c1ccccc1	none (no result: Coupling enz, TRb-SRC2 inh, TR SRC2 fluor cs)
Cc1ccccc1Nc1c(-c2ccccn2)nc2ccccn12	none
COc1ccc2cc(C(c3nnnn3C(C)(C)C)N3CCc4ccccc4C3)c(=O)[nH]c2c1 (configuration not stated)	none
CC(=O)Nc1ccc(NC2=C/C(=N/S(=O)(=O)c3cccs3)c3ccccc3C2=O)cc1	Coupling enz -35
COC(=O)CCCC1=CC2=CC(=O)C(C)(OC(=O)c3cccs3)C(=O)C2=CN1C1CCCC1 (configuration not stated)	Coupling enz -43
Cc1ccc(S(=O)(=O)Cc2ccc(C(=O)N3CCN(c4cccc(Cl)c4)CC3)o2)cc1	none (no result: Coupling enz, GoLoco inh red)
N[C@@](CC(=O)O)(Cc1ccccc1)C(=O)O	none (no result: Coupling enz, TRb-SRC2 inh, TR SRC2 fluor cs)
O=C(Cc1ccc(F)cc1)NC1CC(=O)N(c2ccccc2)C1 (configuration not stated)	none (no result: Coupling enz, GoLoco inh red)
Cc1nn(-c2cccc(Cl)c2)c2nc(-c3cccnc3)cc(C(F)(F)F)c12	none (no result: Coupling enz, GoLoco inh red)
Cc1nc2ccc(Br)cn2c1C(=O)N/N=C\c1ccc(C(C)C)cc1	none (no result: GoLoco inh red, TRb-SRC2 inh, TR SRC2 fluor cs)
COc1ccc(CCNC(=O)c2cc(Nc3ccccc3)nc3ccccc23)cc1OC	TR SRC2 fluor cs 0.0008µM[quencher] (no result: Coupling enz, GoLoco inh red)
Cc1c(C(=O)NCc2cccc(F)c2)oc2c1-c1[nH]ncc1CC2	none (no result: Coupling enz, GoLoco inh red)
Cc1ccc(NC(=O)Cc2ccccc2Cl)cc1S(=O)(=O)N(C)C	TR SRC2 fluor cs 0.1µM[quencher]
Oc1ccccc1CNc1ccc2c(c1)OCCO2	none
O=C1C(c2ccc(F)cc2)N(CCc2ccccc2)C(=O)CN1C1CCCCCC1 (configuration not stated)	none (no result: Coupling enz, GoLoco inh red)
O=C1C=C[C@@H](O)[C@H]2[C@@H]3C(=O)N(Cc4ccc5c(c4)OCO5)C(=O)[C@@H]3CC[C@H]12	none (no result: GoLoco inh red)
COc1ccc(OC)c(/C=N/NC(=O)CC(=O)NCc2ccccc2)c1	Coupling enz -33
Cn1nnc(NC(=O)c2ccco2)n1	none
COc1ccc(N)c2c1C(=O)c1ccccc1C2=O	TRb-SRC2 inh 32µM, TR SRC2 fluor cs 50µM[fluorescent]
